Measurements taken from PubChem BioAssay (NCI).
Values joined by “and” are separate entries in the source; they are usually repeats but may differ in a detail not shown here. Equal entries are not always repeated. About 79,000 compounds went through this panel and 15% of them were active in at least one assay; those are over-represented in the sample as a whole. A structure can be active in one record and inactive in another. Active and inactive are the calls of the source. Cut-off read from the data, not from the text of the source: active = growth inhibition above about 70%; inactive = the rest.

What was measured:
[1] = NCI Yeast Anticancer Drug Screen. Data for the rad52 strain (AID 147);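 note: 0% = growth of vehicle-treated control cultures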; settings: S. cerevisiae rad52 mutant growth inhibition, stronger effect = higher value
How it was run: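 Compounds are applied to a genetically defined yeast strain lacking normal DNA damage repair, and inhibition of growth is expressed relative to cultures given vehicle only.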

[2] = NCI Yeast Anticancer Drug Screen. Data for the wt1 strain (AID 149);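 note: 0% = growth of vehicle-treated wt1 cultures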; settings: S. cerevisiae wt1 strain (SPY 50644) growth inhibition, stronger effect = higher value
How it was run: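 wt1 yeast, compound-treated; % growth inhibition vs vehicle control.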

[3] = NCI Yeast Anticancer Drug Screen. Data for the rad50EPP+ strain (AID 151);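 note: 0% = growth of vehicle-treated control cultures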; settings: S. cerevisiae rad50 mutant strain, stronger effect = higher value
How it was run: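 Compounds were applied to the rad50EPP+ yeast strain, which bears a defined DNA repair alteration, and growth inhibition was determined relative to vehicle-treated cultures.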

[4] = NCI Yeast Anticancer Drug Screen. Data for the mgt1 strain (AID 153); settings: S. cerevisiae mgt1 mutant growth inhibition, stronger effect = higher value
How it was run: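 Strain: mgt1 yeast, one of a set carrying defined DNA damage repair or cell cycle control alterations. Compound-treated growth compared with vehicle.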

[5] = NCI Yeast Anticancer Drug Screen. Data for the rad50 strain (AID 155);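 note: 0% = growth of vehicle-only cultures of the same strain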; settings: S. cerevisiae rad50 strain growth inhibition, stronger effect = higher value
How it was run: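 Genetically altered yeast (DNA repair pathway); compound treatment; growth inhibition vs vehicle ctrl.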

[6] = NCI Yeast Anticancer Drug Screen. Data for the mec2-1 strain (AID 157); settings: S. cerevisiae mec2-1 strain, stronger effect = higher value
How it was run: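 Strain: mec2-1 (DNA repair/cell cycle alteration). Compound exposure, then growth measured; inhibition expressed relative to vehicle.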

[7] = NCI Yeast Anticancer Drug Screen. Data for the rad14 strain (AID 159);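 note: 0% = growth of vehicle-treated control cultures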; settings: S. cerevisiae rad14 strain growth inhibition, stronger effect = higher value
How it was run: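 Test compounds were applied to a repair-deficient yeast strain. Its growth was then compared with that of cultures given vehicle alone, and inhibition was expressed relative to those controls.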

[8] = NCI Yeast Anticancer Drug Screen. Data for the CLN2oe strain (AID 163);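 note: 0% = growth of vehicle-only control cultures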; settings: S. cerevisiae CLN2oe strain, stronger effect = higher value
How it was run: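 Growth of a genetically modified yeast strain is measured after compound exposure and compared with cultures given vehicle alone.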

[9] = NCI Yeast Anticancer Drug Screen. Data for the cln2 rad14 strain (AID 165);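 note: 0% = growth equal to vehicle treated cultures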; settings: S. cerevisiae cln2 rad14 strain, stronger effect = higher value
How it was run: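 Compounds are applied to the cln2 rad14 yeast strain, and growth is then compared with that of vehicle-treated cultures to give inhibition.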

[10] = NCI Yeast Anticancer Drug Screen. Data for the bub3 strain (AID 167); settings: S. cerevisiae bub3 mutant strain, stronger effect = higher value
How it was run: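 Yeast carrying a defined mutation is treated with each compound, and growth is compared with that of vehicle-exposed cells to give inhibition.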

[11] = NCI Yeast Anticancer Drug Screen. Data for the wt2 strain (AID 169);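 note: 0% = growth of vehicle-treated yeast cultures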; settings: S. cerevisiae wt2 strain growth inhibition, stronger effect = higher value
How it was run: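 This strain belongs to a panel of yeast strains with defined genetic alterations in DNA damage repair or cell cycle control. Compounds are applied, and growth inhibition is measured against vehicle-treated cultures.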

[12] = NCI Yeast Anticancer Drug Screen. Data for the mlh1 strain (AID 171);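 note: 0% = growth of vehicle-treated control cultures of the same strain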; settings: S. cerevisiae mlh1 strain growth inhibition, stronger effect = higher value
How it was run: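 Growth of the mutant yeast strain after compound exposure, expressed as inhibition relative to vehicle-only controls.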

[13] = NCI Yeast Anticancer Drug Screen. Data for the sgs1 strain (AID 173);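 note: 0% = growth of vehicle-only control cultures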; settings: S. cerevisiae sgs1 mutant, stronger effect = higher value
How it was run: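 Growth of a yeast strain bearing a defined genetic alteration is measured after compound treatment. Inhibition is expressed relative to vehicle-only controls.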

[14] = NCI Yeast Anticancer Drug Screen. Data for the mlh1 rad18 strain (AID 175); settings: S. cerevisiae mlh1 rad18 strain growth inhibition, stronger effect = higher value
How it was run: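 Read-out is yeast growth inhibition, calculated against vehicle-only controls. The compound was applied to a strain engineered with DNA damage repair alterations.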

[15] = NCI Yeast Anticancer Drug Screen. Data for the rad18 strain (AID 177); settings: S. cerevisiae rad18 mutant growth inhibition, stronger effect = higher value
How it was run: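 Growth of the mutant yeast strain after compound exposure, normalised to vehicle-only cultures.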

[16] = at 5.0 µM (retest, dose inferred, filed as 0.5)
[17] = at 50.0 µM (retest, dose inferred, filed as 5.0)

Nc1ccn(C2OC(COP(=O)(O)O)C(O)C2O)c(=O)n1 (stereo not given)
growth inhibition ([1]; at 1.2 µM): -1% (inactive) | growth inhibition ([1]; at 3.7 µM): 0% (inactive) | growth inhibition ([1]; at 11.0 µM): 3% (inactive) | growth inhibition ([1]; at 33.0 µM): 5% (inactive) | growth inhibition ([1]; at 100.0 µM): 6% (inactive) | growth inhibition ([2]; at 1.2 µM): -11% (inactive) | growth inhibition ([2]; at 3.7 µM): 1% (inactive) | growth inhibition ([2]; at 11.0 µM): 2% (inactive) | growth inhibition ([2]; at 33.0 µM): 0% (inactive) | growth inhibition ([2]; at 100.0 µM): 1% (inactive) | growth inhibition ([3]; at 1.2 µM): -5% (inactive) | growth inhibition ([3]; at 3.7 µM): -2% (inactive) | growth inhibition ([3]; at 11.0 µM): 8% (inactive) | growth inhibition ([3]; at 33.0 µM): 37% (inactive) | growth inhibition ([3]; at 100.0 µM): 72% (active) | growth inhibition ([4]; at 1.2 µM): 2% (inactive) | growth inhibition ([4]; at 3.7 µM): 4% (inactive) | growth inhibition ([4]; at 11.0 µM): 2% (inactive) | growth inhibition ([4]; at 33.0 µM): 3% (inactive) | growth inhibition ([4]; at 100.0 µM): 14% (inactive) | growth inhibition ([5]; at 1.2 µM): 0% (inactive) | growth inhibition ([5]; at 3.7 µM): 9% (inactive) | growth inhibition [5, 16]: 38% (inactive) | growth inhibition ([5]; at 11.0 µM): 11% (inactive) | growth inhibition ([5]; at 33.0 µM): 33% (inactive) | growth inhibition [5, 17]: 42% (inactive) | growth inhibition ([5]; at 50.0 µM): 78.3% (active) and -3% (inactive) | growth inhibition ([5]; at 100.0 µM): 52% (inactive) | growth inhibition ([6]; at 1.2 µM): 0% (inactive) | growth inhibition ([6]; at 3.7 µM): 5% (inactive) | growth inhibition [6, 16]: 3% (inactive) | growth inhibition ([6]; at 11.0 µM): 8% (inactive) | growth inhibition ([6]; at 33.0 µM): 11% (inactive) | growth inhibition [6, 17]: 19% (inactive) | growth inhibition ([6]; at 50.0 µM): -9.35% (inactive) and -12.8% (inactive) | growth inhibition ([6]; at 100.0 µM): -3% (inactive) | growth inhibition ([7]; at 1.2 µM): -1% (inactive) | growth inhibition ([7]; at 3.7 µM): 6% (inactive) | growth inhibition ([7]; at 11.0 µM): 4% (inactive) | growth inhibition ([7]; at 33.0 µM): 5% (inactive) | growth inhibition ([7]; at 100.0 µM): 7% (inactive) | growth inhibition ([8]; at 1.2 µM): -4% (inactive) | growth inhibition ([8]; at 3.7 µM): -2% (inactive) | growth inhibition ([8]; at 11.0 µM): -6% (inactive) | growth inhibition ([8]; at 33.0 µM): -15% (inactive) | growth inhibition ([8]; at 100.0 µM): -5% (inactive) | growth inhibition [9, 16]: -4% (inactive) | growth inhibition [9, 17]: -10% (inactive) | growth inhibition ([9]; at 50.0 µM): -40.1% (inactive) and -51.6% (inactive) | growth inhibition ([10]; at 1.2 µM): -2% (inactive) | growth inhibition ([10]; at 3.7 µM): -6% (inactive) | growth inhibition [10, 16]: -5% (inactive) | growth inhibition ([10]; at 11.0 µM): -5% (inactive) | growth inhibition ([10]; at 33.0 µM): -12% (inactive) | growth inhibition [10, 17]: -4% (inactive) | growth inhibition ([10]; at 50.0 µM): -32.9% (inactive) and 0.5% (inactive) | growth inhibition ([10]; at 100.0 µM): -10% (inactive) | growth inhibition ([11]; at 1.2 µM): -1% (inactive) | growth inhibition ([11]; at 3.7 µM): -1% (inactive) | growth inhibition ([11]; at 11.0 µM): -1% (inactive) | growth inhibition ([11]; at 33.0 µM): 1% (inactive) | growth inhibition ([11]; at 100.0 µM): 12% (inactive) | growth inhibition ([12]; at 1.2 µM): 1% (inactive) | growth inhibition ([12]; at 3.7 µM): 8% (inactive) | growth inhibition ([12]; at 11.0 µM): 0% (inactive) | growth inhibition ([12]; at 33.0 µM): 7% (inactive) | growth inhibition ([12]; at 100.0 µM): 26% (inactive) | growth inhibition ([13]; at 1.2 µM): 21% (inactive) | growth inhibition ([13]; at 3.7 µM): 43% (inactive) | growth inhibition ([13]; at 11.0 µM): 68% (inactive) | growth inhibition ([13]; at 33.0 µM): 82% (active) | growth inhibition ([13]; at 100.0 µM): 86% (active) | growth inhibition [14, 16]: 13% (inactive) | growth inhibition [14, 17]: -5% (inactive) | growth inhibition ([14]; at 50.0 µM): 21.4% (inactive) and -23.4% (inactive) | growth inhibition ([15]; at 1.2 µM): -1% (inactive) | growth inhibition ([15]; at 3.7 µM): -4% (inactive) | growth inhibition ([15]; at 11.0 µM): -8% (inactive) | growth inhibition ([15]; at 33.0 µM): -15% (inactive) | growth inhibition ([15]; at 100.0 µM): -22% (inactive)
